Measurements taken from PubChem BioAssay AID1159580 (chemical genetic matrix, 2015).
About 2,000 (36%) of roughly 5,500 compounds were called active. Another 18% or so got no clear call; they are omitted. No stated cut-off is given here; in the data, active means normalized growth mostly below about 0.91 (no sharp cut-off); inconclusive means no clear call, values can overlap the other calls; inactive means mostly above about 0.92. This is one part of the list.

Test: chemical genetic growth profiling, strain panel (AID 1159580);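 further: tested at 20 µM; growth read once vehicle control cultures reached saturation at 30 °C; 1 = growth at the plate median or of vehicle wells; lower values mean less growth of the strain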
Details: S. cerevisiae deletion strains, growth OD

Measured: normalized growth

[N-]=[N+]=CC(=O)OCC(N)C(=O)O (centres undefined)
inactive: locus YAL021C, strain ccr4, active compounds read low 0.994 | locus YAL026C, strain drs2, active compounds read low 0.988 | locus YAL030W, strain snc1, active compounds read low 1.02 | locus YBL061C, strain skt5, active compounds read low 1.01 | locus YBR009C, strain hhf1, active compounds read low 0.979 | locus YBR023C, strain chs3, active compounds read low 0.995 | locus YBR171W, strain sec66, active compounds read low 1.02 | locus YBR231C, strain swc5, active compounds read low 1.03 | locus YBR279W, strain paf1, active compounds read low 0.98 | locus YCL011C, strain gbp2, active compounds read low 0.983 | locus YCL016C, strain dcc1, active compounds read low 0.958 | locus YCL061C, strain MRC1, active compounds read low 1.02 | locus YCL069W, strain vba3, active compounds read low 1 | locus YCR088W, strain abp1, active compounds read low 1.01 | locus YDL005C, strain med2, active compounds read low 0.992 | locus YDL040C, strain nat1, active compounds read low 1 | locus YDR001C, strain nth1, active compounds read low 0.995 | locus YDR069C, strain doa4, active compounds read low 1.03 | locus YDR137W, strain rgp1, active compounds read low 0.99 | locus YDR159W, strain sac3, active compounds read low 0.978 | locus YDR195W, strain ref2 1.03 | locus YDR297W, strain sur2, active compounds read low 1.02 | locus YDR334W, strain swr1, active compounds read low 1 | locus YDR335W, strain msn5, active compounds read low 1.01 | locus YDR392W, strain spt3, active compounds read low 0.931 | locus YEL003W, strain gim4, active compounds read low 1.01 | locus YEL037C, strain rad23, active compounds read low 1 | locus YEL061C, strain CIN8 (second series), active compounds read low 1 | locus YER015W, strain faa2, active compounds read low 1.01 | locus YER016W, strain bim1, active compounds read low 0.995 | locus YER111C, strain swi4, active compounds read low 1 | locus YER155C, strain BEM2 (second series), active compounds read low 1.05 | locus YFR010W, strain ubp6, active compounds read low 1.01 | locus YGL167C, strain pmr1, active compounds read low 1.02 | locus YGL173C, strain kem1, active compounds read low 1.02 | locus YGL227W, strain vid30, active compounds read low 1.01 | locus YGL240W, strain doc1, active compounds read low 1.04 | locus YGL253W, strain hxk2, active compounds read low 0.973 | locus YHR013C, strain ard1, active compounds read low 1.01 | locus YHR027C, strain rpn1, active compounds read low 0.995 | locus YHR030C, strain SLT2, active compounds read low 0.967 | locus YHR079C, strain IRE1, active compounds read low 0.977 | locus YHR142W, strain chs7, active compounds read low 0.976 | locus YJL092W, strain hpr5, active compounds read low 1.01 | locus YJL095W, strain BCK1 (second series), active compounds read low 1.01 | locus YJL095W, strain BCK1, active compounds read low 0.977 | locus YJL115W, strain asf1, active compounds read low 1.01 | locus YJL129C, strain trk1, active compounds read low 1.01 | locus YJL154C, strain vps35, active compounds read low 1 | locus YJL164C, strain tpk1, active compounds read low 0.985 | locus YJL166W, strain qcr8, active compounds read low 1.05 | locus YJR066W, strain TOR1, active compounds read low 0.936 | locus YKL160W, strain elf1, active compounds read low 1.02 | locus YKR026C, strain gcn3, active compounds read low 1 | locus YKR091W, strain srl3, active compounds read low 1.01 | locus YLL001W, strain dnm1, active compounds read low 1.04 | locus YLL026W, active compounds read low 1.01 | locus YLL041C, strain sdh2, active compounds read low 1 | locus YLR027C, strain aat2, active compounds read low 1.01 | locus YLR113W, strain HOG1, active compounds read low 0.964 | locus YLR221C, strain rsa3, active compounds read low 0.976 | locus YLR258W, strain gsy2, active compounds read low 0.994 | locus YLR262C, strain YPT6 (second series), active compounds read low 1.02 | locus YLR320W, strain mms22, active compounds read low 0.991 | locus YLR342W, strain FKS1, active compounds read low 1.04 | locus YLR357W, strain rsc2, active compounds read low 1 | locus YLR370C, strain arc18, active compounds read low 1.01 | locus YLR384C, strain iki3, active compounds read low 1 | locus YML120C, strain ndi1, active compounds read low 1 | locus YMR058W, strain fet3, active compounds read low 1.01 | locus YMR125W, strain sto1, active compounds read low 0.984 | locus YMR129W, active compounds read low 0.999 | locus YMR205C, strain PFK2, active compounds read low 1.03 | locus YMR231W, strain pep5, active compounds read low 1 | locus YNL071W, strain lat1, active compounds read low 0.992 | locus YNL183C, strain NPR1, active compounds read low 0.937 | locus YNL209W, strain ssb2, active compounds read low 0.989 | locus YNL248C, strain rpa49, active compounds read low 0.976 | locus YNL322C, strain KRE1 (second series), active compounds read low 0.999 | locus YNR049C, strain mso1, active compounds read low 1 | locus YOR001W, strain rrp6, active compounds read low 1.02 | locus YOR070C, strain gyp1, active compounds read low 0.995 | locus YOR080W, strain dia2, active compounds read low 1.02 | locus YOR083W, strain WHI5, active compounds read low 0.992 | locus YOR106W, strain vam3, active compounds read low 1.03 | locus YOR231W, strain MKK1, active compounds read low 0.976 | locus YOR265W, strain rbl2, active compounds read low 0.998 | locus YOR270C, strain vph1, active compounds read low 1.03 | locus YOR290C, strain snf2, active compounds read low 0.961 | locus YPL051W, strain arl3, active compounds read low 1.01 | locus YPL078C, strain atp4, active compounds read low 1.03 | locus YPL106C, strain sse1, active compounds read low 0.966 | locus YPL240C, strain hsp82, active compounds read low 0.99 | locus YPL256C, strain CLN2, active compounds read low 1
